# BoNT-A LC inh2 – blocks Botulinum neurotoxin A light chain protease; multiplex microsphere protease substrate cleavage, flow cytometry; inhibition, % at 10 µM; 360,000 compounds, 0.17% hits; AID 588499
# Anthrax LF prot – blocks Bacillus anthracis lethal factor protease. inhibition, % at 10 µM. 360,000 compounds, 0.12% hits. multiplex microsphere protease cleavage assay, LF. P15917
# Bead autofluor – counter-screen for toxin protease inhibitors: compound fluorescence | fluorescence intensity (concentration not given with the values) | 360,000 compounds, 3.1% hits | compound autofluorescence counterscreen, microsphere flow cytometry; stronger effect = higher value; in the data active = fluorescence intensity above about 16000; inconclusive = no clear call, values can overlap the other calls
# BoNT F protease – blocks Botulinum neurotoxin F light chain protease. Multiplex microsphere protease cleavage assay, flow cytometry. inhibition, % at 10 µM. 360,000 compounds, 0.22% hits; in the data active = inhibition above about 35%, passing the limit was not always enough; inconclusive = no clear call, values can overlap the other calls
# MazF activator – increases E. coli MazEF RNase cleavage of RNA. FAM/BHQ RNA-DNA oligo cleavage fluorescence, 5 h. activation, % at 20 µM. 350,000 compounds, 0.32% hits. AID 504720; in the data active = activation above about 50%
# Target sequence (P0AE70 whole entry, looked up): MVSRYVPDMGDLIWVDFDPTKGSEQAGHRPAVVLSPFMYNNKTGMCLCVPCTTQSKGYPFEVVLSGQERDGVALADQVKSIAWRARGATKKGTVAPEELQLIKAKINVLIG
# VHR inh abs – inhibitors of human VHR1 phosphatase (DUSP3); recombinant VHR phosphatase, pNPP absorbance; inhibition, % at 13.3 µM; 290,000 compounds, 0.52% hits; in the data active = inhibition above about 50%
# Target sequence (P51452 whole entry, looked up): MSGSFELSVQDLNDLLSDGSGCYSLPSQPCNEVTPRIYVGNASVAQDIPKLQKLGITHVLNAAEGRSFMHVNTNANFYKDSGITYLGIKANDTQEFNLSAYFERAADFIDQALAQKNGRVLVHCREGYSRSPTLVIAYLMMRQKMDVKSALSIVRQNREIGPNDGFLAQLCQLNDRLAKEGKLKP
# Numbers stand for hits; – = inactive; ? = inconclusive; · = no result shown; ! = repeats disagree. An excerpt weighted towards active compounds, which were near 4.1% of everything screened. Rule as the data show it, unless noted: active = inhibition above about 30%; inconclusive = no clear call, values can overlap the other calls; inactive = below that.
SMILES,BoNT-A LC inh2,Anthrax LF prot,Bead autofluor,BoNT F protease,MazF activator,VHR inh abs
CC1CCCCC1NC(=O)CCCn1c(=S)[nH]c2ccccc2c1=O (stereo not drawn),–,–,–,–,–,–
CCc1ccc(NC(=O)CSc2nncn2-c2cccnc2)cc1,–,–,–,–,–,56
N#C/C(=C\c1c(Cl)cccc1Cl)c1nc2ccccc2o1,–,–,–,49,–,–
CCn1c(CNC(=O)c2cccc(C)c2)nnc1SCC(=O)NC1=NCCS1,–,–,–,–,–,52.0
O=C(Cc1csc(N2CCOCC2)n1)N/N=C/c1ccc(F)cc1,–,–,20712,–,–,–
C=CCNC(=S)N1N=C(c2ccco2)CC1c1ccco1 (stereo not drawn),–,–,–,?,–,·
N=C1/C(=C/c2cccn2-c2ccc([N+](=O)[O-])cc2)C(=O)N=C2SC=CN12,–,–,–,–,–,–
COc1cc(OC)cc(C(=O)Nc2ccc(S(=O)(=O)N(C)C)cc2)c1,–,–,19847,–,–,–
CNc1ccc(-c2ccccc2CO)cn1,–,–,–,–,·,·
CC(C)COc1ccc(-c2nnc(-c3ccncc3)o2)cc1,–,–,17655,–,–,–
Cc1cc(C)cc(NC(=O)CSc2nnc(-c3ccccc3)n2N)c1,–,–,–,–,–,–
CC(C)(C)NC(=O)c1ccc2c(c1)N(CC(=O)N1CCCC1)C(=O)C(C)(C)O2,–,–,–,–,–,–
CN(CC(=O)Nc1ccc(F)cc1)C(=O)CNC(=O)C1CCCCC1,–,–,–,–,–,·
Cn1c(=O)[nH]c(=O)c2c1nc(N1CCCC1)n2CCCSc1nc2ccccc2o1,–,–,–,–,–,–
CSc1ccc(CN2CCN(S(=O)(=O)Cc3ccccc3)CC2)cc1,–,–,27972,–,–,–
COc1ccc(/C=N/OCc2nc3c4c(ncn3n2)Oc2ccc3ccccc3c2C4c2ccccc2)cc1 (stereo not drawn),–,–,23152,–,–,–
COc1cc(OC)cc(-c2c(C#Cc3ccsc3)c3cc(-c4ccc5c(c4)OCCO5)ccc3n2C)c1,–,–,–,–,–,·
O=C(OC1CCN(c2ncc(C(F)(F)F)cc2Cl)CC1)c1ccc(Cl)cc1,–,–,24209,–,–,–
O=C1CC(N2CCN(c3cccc(C(F)(F)F)c3)CC2)C(=O)N1c1ccccc1 (stereo not drawn),?,–,20561,–,–,–
COc1ccc(-c2cc(C(=O)NCc3ccccc3)no2)cc1OC,–,–,21267,–,–,–
O=C(/C=C\Nc1ccc2c(c1)OCO2)c1ccc(Cl)s1,–,–,–,–,86,–
CCn1c(=O)n(CCc2ccccc2)c(=O)c2c3c(sc21)CCCC3,–,–,22638,–,–,–
COc1ccc(OC)c(NC(=O)CSc2nnc(NC(=O)c3ccco3)s2)c1,–,–,?,–,–,–
COc1ccc(N2CCC(CNC(=S)Nc3cc(C)cc(C)c3)C2)cc1 (stereo not drawn),–,–,–,–,–,–
Cc1noc(C)c1C(=O)N1CCN(C(=O)c2sc3cc(Cl)ccc3c2Cl)CC1,–,–,18980,–,–,–
SMILES,BoNT-A LC inh2,Anthrax LF prot,Bead autofluor,BoNT F protease,MazF activator,VHR inh abs
O=c1oc(-c2ccccc2)nc2c1cnn2-c1ccccc1,–,–,–,–,–,–
Cc1ccc(NC(=O)c2cc(-c3ccco3)on2)cc1C,–,–,–,–,–,–
Cc1ccccc1NC(=S)NCc1ccc2c(c1)cc(C)n2C,–,–,–,–,–,–
CCn1c(SCC(=O)N/N=C/C=C\c2ccccc2[N+](=O)[O-])nnc1-c1ccccc1,–,–,16357,–,–,–
O=C(NCc1cccs1)C1CCCN1S(=O)(=O)c1ccccc1F (stereo not drawn),?,–,19819,–,–,–
COc1ccc(Oc2ncc(CN3CCN(c4ccccc4)CC3)s2)cc1,–,–,?,?,–,–
Cc1cn([C@H]2C[C@H](O)[C@@H](CNCc3ccc(F)c(N4CCOCC4)c3)O2)c(=O)[nH]c1=O,–,–,–,–,–,·
CC(C)OCCCNC(=O)c1cccs1,–,–,22575,–,–,–
Cc1ccc2[nH]c(=O)c(C(c3nnnn3C(C)(C)C)N3CCN(C(=O)c4ccco4)CC3)cc2c1 (stereo not drawn),–,–,–,–,–,–
O=[N+]([O-])c1ccc(-c2cn3nc(-c4ccccc4)c(-c4ccccc4)nc3n2)cc1,·,·,·,·,164,–
C=CCNc1nnc(SC2CC(=O)N(c3ccc(OC)cc3)C2=O)s1 (stereo not drawn),–,–,17184,–,–,–
O=C(NCCCN1CCN(Cc2ccccc2)CC1)c1nnc(Cc2c(F)cccc2Cl)o1,–,–,19523,–,–,–
COc1cccc(-n2nnc3c(=O)n(CC(=O)N4CCC(Cc5ccccc5)CC4)cnc32)c1,?,–,24394,–,–,–
CC(=O)c1cccc(NC(=O)c2csc(-n3nc(C)cc3C(F)(F)F)n2)c1,?,–,22022,–,–,–
COc1ccc(N2C(=O)CC(Sc3nc4ccccc4s3)C2=O)cc1 (stereo not drawn),–,–,–,–,–,–
COc1ccc(S(=O)(=O)Nc2cc(C(=O)NCCCOC(C)C)ccc2N2CCOCC2)cc1,–,–,–,–,–,–
O=C(Nc1ccncc1)Nc1ccc(F)cc1F,–,–,23331,–,–,–
O=C(NCCN1CCOCC1)c1cc2sccc2n1Cc1ccc(Cl)cc1,–,–,16131,–,–,–
O=C(N/N=C/c1ccc(-c2ccc(S(=O)(=O)Nc3ncccn3)cc2)o1)c1cc2ccccc2cc1O,–,–,–,–,–,–
Cn1nccc1-c1ccc(C(=O)NCc2ccco2)c2occc12,–,–,–,–,·,·
O=[N+]([O-])c1nn(-c2ccc(Cl)cc2)n(O)c1=NCc1cccnc1,–,–,–,–,–,–
Cc1occc1-c1nnc(SCC(=O)N(C)C)o1,–,–,19878,–,–,–
CCc1nc(N2CCOCC2)c(C#N)c2c1COC(C)(C)C2,–,–,–,–,–,–
CCC(C)N1CCN(S(=O)(=O)Cc2ccccc2)CC1 (stereo not drawn),–,–,–,–,–,–
O=C(Cc1ccc(Cl)cc1)Nc1ccc(Cl)cn1,–,–,–,?,–,–
SMILES,BoNT-A LC inh2,Anthrax LF prot,Bead autofluor,BoNT F protease,MazF activator,VHR inh abs
CCN1C(=O)/C(=C2/C=Cc3ccccc3N2C)OC1=S,·,·,·,·,113,–
Cc1cc(C)nc(SCC(=O)c2c(N)n(C)c(=O)n(C)c2=O)n1,?,–,23309,–,–,–
COc1ccc(-c2cccc3c2NC(=O)C3=O)cc1OC,–,–,–,–,–,·
NC(=O)Nc1ccc(C(=O)OCC(=O)c2c[nH]c3ccccc23)cc1,–,–,–,–,–,·
COc1ccc2[nH]c3c(c2c1)CCN1C(=O)N([C@@H](C)C(=O)NC2CCN(Cc4ccccc4)CC2)C(=O)[C@]31C,–,–,–,–,–,–
COC(=O)c1noc(-c2ccc(C)cc2)n1,–,–,23185,–,–,–
COc1ccc(CN=C(Nc2ccccc2)SC2CC(=O)N(C)C2=O)cc1 (stereo not drawn),–,–,–,–,–,–
CCN1C(=O)/C(=C2\C=Cc3cc(C)ccc3N2CC)OC1=S,–,–,–,–,114,–
CCOc1ccc(C2C(C#N)=C(C)NC3=C2C(=O)c2ccccc23)cc1 (stereo not drawn),–,–,22424,–,–,–

# Bioassay records as filed in PubChem.
